According to PubChem BioAssay (NCATS):
Results filed as inconclusive are left out. Unmarked numbers belong to inactive results. Active and inactive are the calls of the source. The call rests on the fitted dose curve; in most records, active means well fitted inhibition curve with a large enough effect; inconclusive means small, poorly fitted or top-dose-only effect; inactive means no such curve, though single readings can be large or run the other way.

Test: NS1 protein of Zika virus - qHTS assay to identify small molecule inhibitors in human HEK 293 cells (AID 1347053); further: nearly all actives have a fitted effect of over 55% in size;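 on activity change, negative = inhibition: plate controls were infected untreated cells for no effect and uninfected cells for full effect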
Details: HEK293 ZIKV MR766 infection, NS1 TR-FRET, 24 h; series mostly up to 46.1 µM; activity change, negative = inhibition: at the top concentration
Procedure, shortened: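 In this cell-based screen, HEK 293 cultures received compound for one hour before Zika MR766 at MOI = 0.5. NS1 was quantified 24 hours later by TR-FRET, normalized to virus-free wells and infected wells.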
Potency means the concentration at half of the fitted maximal effect.

Compound	activity change, negative = inhibition	Potency
COc1ccc(N(C(=O)Oc2c(C)cccc2C)c2ccnc(Nc3ccc(N4CCN(C)CC4)cc3)n2)c(OC)c1	3.02%	–
CC(N[C@H]1C[C@H]1c1ccccc1)c1ccc2c(c1)OCCO2 (some centres not stated)	15.4%	–
COc1nn(CSP(=S)(OC)OC)c(=O)s1	6.51% [at 92.8 µM]	–
CC(=O)Nc1ccc(OC[C@](C)(O)C(=O)Nc2ccc([N+](=O)[O-])c(C(F)(F)F)c2)cc1	-1.26%	–
CC(C)[C@H]1C(=O)N[C@H](CO)Cc2c[nH]c3cccc(c23)N1C	-3.37%	–
NC(CP(=O)(O)O)C(=O)O (configuration not stated)	6.04%	–
C[C@@]12OC(=O)[C@]1([C@@H](O)[C@@H]1C=CCCC1)NC(=O)[C@H]2CCCl	–	833 nM (active)
CO/C=C(/C(=O)OC)c1ccccc1Oc1cc(Oc2ccccc2C#N)ncn1	–	14100 nM (active)
O=C(Nc1ccncc1)C(=O)c1cn(Cc2ccc(Cl)cc2)c2ccccc12	–	9.3 nM (active)
N=c1c2c(-c3ccccc3)c(-c3ccccc3)n(Cc3ccccc3)c2ncn1C1CCC(O)CC1 (configuration not stated)	–	26400 nM (active)
CC[C@@H]1[C@@H](C)O[C@@](O)([C@@H](C)[C@H](O)[C@H](C)[C@H]2OC(=O)C=CC=C[C@@H](C)[C@@H]([C@@H](C)[C@@H](O)[C@H](C)[C@@]3(O)C[C@H](O[C@H]4C[C@H](O)[C@H](O)[C@H](C)O4)[C@H](CC)[C@@H](C)O3)OC(=O)C=CC=C[C@@H]2C)C[C@H]1O[C@H]1C[C@H](O)[C@H](O)[C@H](C)O1	–	1050 nM (active)
CCOC(=O)Nc1ccc(NCc2ccc(F)cc2)cc1N	-4.49%	–
